Fluorescein fluor = compound fluoresces in the fluorescein spectral region; Compound autofluorescence, 480/540 nm, fluorescein-equivalent; stronger effect = higher value; max fluorescein-equivalent concentration, M; actives 0.91% (n = 59,000); AID 593; in the data active means max fluorescein-equivalent concentration above about 10 nM; inconclusive means between about 1.1 nM and that limit
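Each compound is tested across a concentration series in 100 mM Tris buffer at pH 8.0. After 15 min at room temperature, plates are imaged with 480 nm excitation and 540 nm emission filters, and intensities are converted to fluorescein-equivalent values.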
Rhodamine fluor = compound autofluorescence in rhodamine spectral region; Rhodamine-region fluorescence, 547/598 nm, Tris buffer; stronger effect = higher value; max dye-equivalent concentration, M; actives 0.05% (n = 59,000); AID 594; in the data active means max dye-equivalent concentration above about 11 nM; inconclusive means between about 1.1 nM and that limit
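Intrinsic compound fluorescence, ex 547 / em 598 nm, CCD imager. Tris 100 mM pH 8.0; 15 min RT. Output = rhodamine dye-equivalent concentration at each compound concentration.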
A647 fluor = A647 region autofluorescence; AID 592; Compound fluorescence, A647 channel (570/671 nm), Tris buffer; max dye-equivalent concentration, M; 59,000 tested, under 10 active;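 further: values scaled relative to a standard on each plate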
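Fluorescence read (570 nm ex, 671 nm em) after 15 min RT incubation of compounds in 100 mM Tris buffer, pH 8.0; values expressed as dye-equivalent concentration against a six-point A647 standard series on each plate.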
A488 fluor = compound fluoresces in the A488 spectral region | compound autofluorescence, A488 spectral region, dye equivalency; Compound Type: qHTS ECL - MLSMR | max dye equivalency, M | actives 0.1% (n = 59,000)
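Spectroscopic profiling in the A488 region: compounds in pH 8.0 Tris (100 mM), 15 min RT, CCD imaging with 480 nm excitation and 540 nm emission; responses normalized against A488 dye standards.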
Resorufin autofl = compound fluoresces in the resorufin spectral region. max dye-equivalent concentration, M. Compound fluorescence, resorufin region 547/598 nm, buffer; stronger effect = higher value. actives 0.04% (n = 59,000). AID 588
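Compounds in 100 mM Tris, pH 8.0, incubated 15 min at room temperature, then fluorescence read at 547 nm excitation/598 nm emission. Signal converted to dye-equivalent concentration via an on-plate six-point resorufin standard curve, per compound concentration.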
Texas Red fluor = compounds fluorescent in Texas Red spectral region; Compound fluorescence, Texas Red channel, 547/618 nm; stronger effect = higher value; max dye-equivalent concentration, M; actives 0.06% (n = 59,000); AID 587; in the data active means max dye-equivalent concentration above about 10 nM; inconclusive means between about 1.1 nM and that limit
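Dye-equivalent concentrations come from scaling compound signal (ex 547, em 618 nm) to six Texas Red standard concentrations run on every plate, after 15 min room-temperature incubation in pH 8.0 Tris (100 mM).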
* = called active by the depositor; i = inactive; ? = inconclusive; ! = a repeat was not active. Only some compounds are listed: those with a hit (about 0.9% of all), similar ones and a draw of the others. Unless noted, how the calls were made is not given here.

SMILES	Fluorescein fluor	Rhodamine fluor	A647 fluor	A488 fluor	Resorufin autofl	Texas Red fluor
C[C@@H]1O[C@H]1P(=O)(O)O	?	i	5.1e-08	i	i	i
O=C(O)c1ccccc1-c1c2cc(Br)c(=O)cc-2oc2[c]([Hg])c(O)c(Br)cc12	1.7e-05M*	3.8e-07M*	2.8e-08	7.8e-07M*	2.9e-07M*	1.5e-08M*
CCN(CC)C(=O)N[C@@H]1C=C2c3cccc4[nH]cc(c34)C[C@@H]2N(C)C1	1.3e-08M*!	i	1e-09	i	i	?
CCN(CC)C(=O)N[C@@H]1C[C@H]2c3cccc4[nH]cc(c34)C[C@@H]2N(C)C1	?	i	1.1e-08	i	i	i
C[C@H]1CC[C@]2(NC1)O[C@@H]1C[C@@H]3[C@@H]4CC=C5C[C@H](O)CC[C@@]5(C)[C@H]4CC[C@@]3(C)[C@H]1[C@@H]2C	i	i	1e-09	i	i	i
CC(C)[C@H]1C(=O)N2CCC[C@@H]2[C@]2(O)O[C@@](NC(=O)[C@H]3C=C4c5cccc6[nH]cc(c56)C[C@H]4N(C)C3)(C(C)C)C(=O)N12	2.7e-08M*	i	2.9e-09	i	i	i
Cn1c(=O)c2nncnc2n(C)c1=O	1.1e-08M*	i	6.9e-09	i	i	i
O=c1cccc2n1C[C@@H]1C[C@H]2CN2CCCC[C@H]12	i	i	1e-09	i	i	i
CCn1nc(-c2ccccc2)nc2c(=O)n(C)c(=O)nc1-2	1.8e-07M*	i	1.9e-08	1.1e-08M*	i	i
COc1ccc2c3c([nH]c2c1)C(C)=NCC3	?	i	1e-09	i	i	i
CC[C@H](CO)NC(=O)[C@H]1C=C2c3cccc4[nH]cc(c34)C[C@@H]2N(C)C1	2.1e-08M*	i	1.8e-09	i	i	i
CCCCCCCCCCCCCC(=O)O[C@H]1[C@@H](C)[C@@]2(O)[C@@H](C=C(CO)C[C@]3(O)C(=O)C(C)=C[C@@H]23)C2C(C)(C)[C@]21OC(C)=O (some centres not stated)	i	i	1e-09	i	i	i
CC[C@@H](CO)NC(=O)[C@@H]1C=C2c3cccc4c3c(cn4C)C[C@H]2N(C)C1	4.8e-08M*	i	1e-09	?	i	i
COc1cc2c(cc1O)CCN[C@H]2C	i	i	1.8e-09	i	i	i
CN1C[C@H](CNC(=O)OCc2ccccc2)C[C@@H]2c3cccc4c3c(cn4C)C[C@H]21	4.7e-08M*	i	3.3e-08	?	i	i
CC1=NCCc2c1[nH]c1cc(O)ccc21	2.1e-07M*	?	1.3e-08	4.5e-07M*!	i	i
O=C1C[C@@H]2OCC=C3CN4CC[C@]56c7ccccc7N1[C@H]5[C@@H]2[C@H]3C[C@@H]46	i	i	2.6e-08	i	i	i
CN1CC=C2C(C#N)=C(N)C(C#N)(C#N)C(c3ccncc3)C2C1 (configuration not stated)	4.2e-08M*	i	1e-09	?	i	?
CC(=O)[C@@H]1CC[C@@H]2[C@H]3CC[C@H]4C[C@@H](O)CC[C@]4(C)[C@@H]3C(=O)C[C@]21C	?	i	4.8e-08	i	i	i
CCCN1CCc2cccc3c2[C@@H]1Cc1ccc(O)c(O)c1-3	?	i	1e-09	i	i	i
CC[C@H](CO)NC(=O)[C@H]1C=C2c3cccc4[nH]cc(c34)C[C@H]2N(C)C1	?	i	1e-09	i	i	i
CN1C[C@H](CO)C=C2c3cccc4[nH]cc(c34)C[C@@H]21	2.7e-08M*	i	2.9e-09	i	i	i
N[C@H](Cn1oc(=O)[nH]c1=O)C(=O)O	?	i	5.2e-08	i	i	i
N#C/C(=C\c1ccc(O)c(O)c1)C(N)=S	2.5e-08M*	i	1e-08	i	i	?
